Experimental data taken from PubChem BioAssay.
The source made the active and inactive calls.

How the values were obtained:
[1] = binders of probe aFSTL3 on microarray, primary screen, stem cell growth factor project, biochemical, small-molecule microarray, fluorescence 635/667 (AID 1064); settings: higher = more signal;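 further: measures binding of the biotinylated anti-FSTL3 antibody to printed compounds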
[2] = binders from COS7 lysate, DM2A8 probe, primary screen, torsin A project, cell lysate, small-molecule microarray, fluorescence 635/667 (AID 1065); settings: higher = more signal, COS7 lysate expressing mutant human TOR1A
[3] = binders of probe aFGF2 on microarray, primary screen, stem cell growth factor project, biochemical, small-molecule microarray, fluorescence 635/667 (AID 1067); settings: higher = more signal;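 further: measures binding of biotinylated aFGF2 protein to printed compounds on slides; z-score merges feature fluorescence and signal-to-noise across triplicate slides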
[4] = binders of probe aFGF10 on microarray, primary screen, stem cell growth factor project, biochemical, small-molecule microarray, fluorescence 635/667 (AID 1071); settings: higher = more signal;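 further: score merges 667 nm spot intensity and signal to noise from triplicate slides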
[5] = molecular target: Neurogenic locus notch homolog protein 2 (Homo sapiens) (UniProt Q04721); assay: Notch2 binders on small-molecule microarrays, primary screen, biochemical, small-molecule microarray, 635 nm fluorescence, stem cell growth factors (AID 1073); settings: Notch2 binding, higher = more signal
[6] = molecular target: Pro-neuregulin-1, membrane-bound isoform (Homo sapiens) (UniProt Q02297); assay: NRG1 binders on small-molecule microarrays, primary screen, psychiatric disease protein project, biochemical, small-molecule microarray, fluorescence 635/667 (AID 1075); settings: NRG1 binding, 635 nm fluorescence, higher = more signal;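 further: score combines 667 nm spot fluorescence with signal to noise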
[7] = test system: Neuregulin-1 EGF-like domain; assay: binders of neuregulin-1 EGF-like domain, primary screen, biochemical, small-molecule microarray, 635 nm fluorescence (AID 1081); settings: small-molecule microarray binding, higher = more signal;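 further: binding of the protein to compounds printed on small-molecule microarray slides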
[8] = FRG1 promoter luciferase signal modulators, primary screen, FRG1 inhibition for FSHD, cell-based, C2C12 myotubes, firefly/Renilla luciferase, luminescence (AID 1084); settings: higher = more signal, called active from +8 up or from −8 down
[9] = binders of probe aFST on microarray, primary screen, stem cell growth factor project, biochemical, small-molecule microarray, fluorescence 635/667 (AID 1086); settings: higher = more signal;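 further: score merges 667 nm fluorescence with signal-to-noise of each printed compound spot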
[10] = binders of probe aHhip on microarray, primary screen, stem cell growth factor project, biochemical, small-molecule microarray, fluorescence 635/667 (AID 1087); settings: higher = more signal;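 further: score merges spot fluorescence at 667nm with spot signal to noise ratio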

Chain of Pro-neuregulin-1, membrane-bound isoform (Homo sapiens) (Q02297 whole entry, looked up, the tested form may be a part, canonical isoform): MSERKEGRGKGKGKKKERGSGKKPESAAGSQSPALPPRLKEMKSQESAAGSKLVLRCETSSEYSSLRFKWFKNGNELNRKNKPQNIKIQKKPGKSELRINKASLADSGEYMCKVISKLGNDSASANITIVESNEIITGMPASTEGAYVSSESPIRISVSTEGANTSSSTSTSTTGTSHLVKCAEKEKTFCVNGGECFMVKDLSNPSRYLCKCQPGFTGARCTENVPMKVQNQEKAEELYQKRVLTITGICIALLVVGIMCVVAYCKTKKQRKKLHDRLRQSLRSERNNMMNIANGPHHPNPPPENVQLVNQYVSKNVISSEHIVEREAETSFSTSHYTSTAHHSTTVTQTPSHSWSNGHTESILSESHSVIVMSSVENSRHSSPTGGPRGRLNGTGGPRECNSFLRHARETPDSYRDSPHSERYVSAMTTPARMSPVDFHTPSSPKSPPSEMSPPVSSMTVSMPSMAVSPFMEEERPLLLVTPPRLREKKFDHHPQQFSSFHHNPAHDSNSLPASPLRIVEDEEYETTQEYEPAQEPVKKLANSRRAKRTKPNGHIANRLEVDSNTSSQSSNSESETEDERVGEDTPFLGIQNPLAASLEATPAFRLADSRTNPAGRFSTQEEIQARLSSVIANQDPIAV
Chain of Neurogenic locus notch homolog protein 2 (Homo sapiens) (Q04721 whole entry, looked up, canonical isoform): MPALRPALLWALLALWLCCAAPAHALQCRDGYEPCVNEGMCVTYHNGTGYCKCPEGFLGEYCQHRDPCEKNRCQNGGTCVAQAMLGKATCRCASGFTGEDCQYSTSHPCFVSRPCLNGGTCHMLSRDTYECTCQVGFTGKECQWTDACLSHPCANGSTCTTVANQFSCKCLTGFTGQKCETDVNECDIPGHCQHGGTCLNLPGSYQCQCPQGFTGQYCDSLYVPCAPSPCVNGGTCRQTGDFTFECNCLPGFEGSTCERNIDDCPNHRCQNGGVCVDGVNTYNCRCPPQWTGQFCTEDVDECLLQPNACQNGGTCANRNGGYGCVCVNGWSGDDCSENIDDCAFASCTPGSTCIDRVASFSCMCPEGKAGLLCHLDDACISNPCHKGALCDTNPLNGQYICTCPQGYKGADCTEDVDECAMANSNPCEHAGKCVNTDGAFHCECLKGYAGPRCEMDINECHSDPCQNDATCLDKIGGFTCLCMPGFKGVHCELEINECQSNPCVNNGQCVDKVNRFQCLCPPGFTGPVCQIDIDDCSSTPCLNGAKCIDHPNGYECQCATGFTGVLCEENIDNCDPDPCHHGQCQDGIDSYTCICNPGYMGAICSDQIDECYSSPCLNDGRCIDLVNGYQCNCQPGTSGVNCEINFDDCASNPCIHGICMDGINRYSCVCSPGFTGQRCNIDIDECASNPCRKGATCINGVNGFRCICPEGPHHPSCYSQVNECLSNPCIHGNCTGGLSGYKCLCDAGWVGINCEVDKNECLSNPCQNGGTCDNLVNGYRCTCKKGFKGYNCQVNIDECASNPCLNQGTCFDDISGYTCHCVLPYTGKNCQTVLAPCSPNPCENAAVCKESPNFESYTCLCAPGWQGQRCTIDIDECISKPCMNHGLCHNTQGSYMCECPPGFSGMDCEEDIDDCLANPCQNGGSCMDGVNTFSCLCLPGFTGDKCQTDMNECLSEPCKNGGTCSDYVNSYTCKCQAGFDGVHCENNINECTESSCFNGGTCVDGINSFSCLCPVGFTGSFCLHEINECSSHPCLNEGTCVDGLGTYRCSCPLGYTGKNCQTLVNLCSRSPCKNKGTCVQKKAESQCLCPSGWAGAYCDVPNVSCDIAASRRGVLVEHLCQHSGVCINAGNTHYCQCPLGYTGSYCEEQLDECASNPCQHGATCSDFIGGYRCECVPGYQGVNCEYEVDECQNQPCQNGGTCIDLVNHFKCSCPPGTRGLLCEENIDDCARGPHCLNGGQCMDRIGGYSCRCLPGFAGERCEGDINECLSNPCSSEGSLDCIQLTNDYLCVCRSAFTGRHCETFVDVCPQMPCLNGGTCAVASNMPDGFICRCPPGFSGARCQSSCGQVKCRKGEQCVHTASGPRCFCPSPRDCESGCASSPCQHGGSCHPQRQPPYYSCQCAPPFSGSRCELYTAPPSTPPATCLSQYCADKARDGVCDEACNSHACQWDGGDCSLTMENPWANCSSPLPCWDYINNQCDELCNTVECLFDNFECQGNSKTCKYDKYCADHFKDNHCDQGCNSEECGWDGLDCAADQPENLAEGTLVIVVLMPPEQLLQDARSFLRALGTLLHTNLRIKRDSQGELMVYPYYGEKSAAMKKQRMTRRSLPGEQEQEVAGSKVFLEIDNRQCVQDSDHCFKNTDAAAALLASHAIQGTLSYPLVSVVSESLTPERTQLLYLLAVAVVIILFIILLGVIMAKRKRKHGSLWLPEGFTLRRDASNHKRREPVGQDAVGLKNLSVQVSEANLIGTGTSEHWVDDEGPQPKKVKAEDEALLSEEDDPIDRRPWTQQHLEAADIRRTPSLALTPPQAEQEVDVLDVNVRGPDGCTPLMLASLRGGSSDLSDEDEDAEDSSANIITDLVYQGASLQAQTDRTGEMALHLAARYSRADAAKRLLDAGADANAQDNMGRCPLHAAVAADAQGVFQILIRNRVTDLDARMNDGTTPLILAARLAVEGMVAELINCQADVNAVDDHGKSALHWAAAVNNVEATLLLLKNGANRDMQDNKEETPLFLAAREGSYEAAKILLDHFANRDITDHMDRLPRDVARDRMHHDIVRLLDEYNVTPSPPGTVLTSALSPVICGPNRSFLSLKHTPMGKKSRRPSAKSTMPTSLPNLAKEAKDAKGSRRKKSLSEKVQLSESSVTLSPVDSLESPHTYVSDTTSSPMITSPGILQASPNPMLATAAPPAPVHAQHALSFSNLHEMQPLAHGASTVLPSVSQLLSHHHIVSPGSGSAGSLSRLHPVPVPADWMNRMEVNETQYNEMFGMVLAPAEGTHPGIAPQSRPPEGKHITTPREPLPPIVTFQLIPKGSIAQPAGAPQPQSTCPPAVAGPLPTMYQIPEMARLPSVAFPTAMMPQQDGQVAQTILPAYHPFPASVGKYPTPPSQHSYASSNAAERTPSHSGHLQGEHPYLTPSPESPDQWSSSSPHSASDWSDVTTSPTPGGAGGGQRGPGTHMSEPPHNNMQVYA

Structure (SMILES)	composite z-score [1]	composite z-score [2]	composite z-score [3]	composite z-score [4]	composite z-score [5]	composite z-score [6]	composite z-score [7]	z-score [8]	composite z-score [9]	composite z-score [10]
COC(=O)[C@H](Cc1ccccc1)N[C@H](/C=C/C1CC1)[C@@H](O)Cc1ccccc1	0.128	0.1	-0.202	-0.471	-0.567	-0.0373	-0.626	-1.72 (inactive)	-0.474	-0.132
C=CCN1Cc2ccccc2[C@@H]2OC(c3ccc(OCCCO)cc3)=N[C@]2(CCS(=O)(=O)c2ccccc2)C1=O	0.189	0.263	-0.04	0.345	1.55	0.721	1.24	-3.43 (inactive)	0.804	-0.191
COCCCNC(=O)[C@@H]1c2ccccc2C(=O)N(Cc2ccccc2)[C@H]1c1ccc(CO)cc1	0.0981	0.361	-0.0952	0.12	0.712	0.943	0.565	-0.179 (inactive)	0.418	0.253
CCOC(=O)C[C@H]1[C@H](OC(=O)c2ccc(-c3ccccc3)cc2)[C@@H](NC(=O)c2ccccc2)c2cc(OCCCO)ccc2N1C(=O)c1ccc2ccccc2n1	-0.168	0.732	-0.105	0.311	0.606	0.742	0.507	1.22 (inactive)	0.402	-0.0994
O=C1NC(=O)C2C1C=CC(C(O)C1CC=CCC1)N2Nc1ccccn1 (stereo not given)	0.0882	0.922	0.135	0.938	1.2	-0.0625	1.11	0.845 (inactive)	0.324	-0.445
CC(C)NC(=O)[C@@]1(Cc2ccccc2I)c2ccccc2C(=O)N(Cc2ccccc2Cl)[C@H]1c1ccc(CO)cc1	0.232	0.152	0.028	0.504	0.917	1.19	1.22	-2.18 (inactive)	0.237	-0.0994
COCCCNC(=O)[C@@H]1c2ccccc2C(=O)N(Cc2ccccc2OC)[C@H]1c1ccc(CO)cc1	-0.169	0.64	-0.0021	0.584	0.239	1.8	1.34	-1.57 (inactive)	-0.0311	-0.0645
O=C1C2C=CC(C(O)C=Cc3ccc([N+](=O)[O-])cc3)N(Nc3ccccc3F)C2C(=O)N1c1ccccc1 (stereo not given)	0.133	0.537	0.0135	1.03	1.51	1.39	1.16	0.477 (inactive)	1.11	0.0274
CCOC(=O)C[C@H]1[C@H](OC(=O)c2cc3ccccc3oc2=O)[C@@H](NC(=O)CC(C)C)c2cc(OCCCO)ccc2N1C(=O)c1ccccc1	-0.26	0.478	-0.0327	0.667	0.3	-0.0698	0.397	-0.332 (inactive)	0.128	0.0373
COc1cc(CO)cc(I)c1O[C@H]1C=C(C(=O)NCCO)C[C@@H](N(C(=O)c2cc3ccccc3oc2=O)C2CCCCCC2)[C@@H]1O	-0.386	0.419	-0.0935	0.661	0.511	-0.19	-0.52	-0.738 (inactive)	-0.0938	0.0646
CCN(CC)c1ccc(N2CC=CC34O[C@@H]5C=CCOC(=O)[C@@H]5[C@H]3C(=O)N(CCCCCCO)[C@@H]4C2=O)cc1 (stereo not given in full)	0.52	0.19	-0.167	-0.631	-0.489	1.87	1.46	-0.766 (inactive)	-0.263	-0.0296
C=CC[C@]1(C(N)=O)N=C(c2ccc(OCCCO)cc2)O[C@H]1c1ccccc1	0.966	-0.148	-0.0286	-0.0773	0.494	1.92	1.29	-1.59 (inactive)	-0.0521	-0.0296
COc1ccc(-c2cc3c(c(Cc4ccccc4)n2)[Si](C(C)C)(C(C)C)OC3)cn1	-0.305	0.28	-0.0668	0.0198	0.0333	-0.53	-0.723	-1.27 (inactive)	0.29	-0.236
CC(=CC1CCCCC1)[C@@H](NC(=O)c1cccnc1)c1ccc(-c2ccccc2)cc1	0.365	-0.545	0.0021	-0.25	0.142	0.0657	-0.362	-0.972 (inactive)	0.281	-0.194
O=C1O[C@@H](c2ccccc2)[C@@H](c2ccccc2)N2[C@@H](c3ccc(OCCO)cc3)[C@]3(C(=O)Nc4ccc(C#CCCO)cc43)[C@@H](C(=O)NC[C@H](O)c3ccccc3)[C@H]12	0.193	0.458	-0.0281	0.902	0.578	1.01	1.17	-0.772 (inactive)	0.456	0.0052
CO[C@H]1O[C@H](CO)[C@@H](OC(=O)Nc2ccccc2)[C@@H]2OC(=O)[C@@H](Cc3ccc4ccccc4c3)C/C=C/C[C@H](Cc3ccc4ccccc4c3)C(=O)O[C@@H]12	0.0395	0.821	0.126	0.908	0.336	0.915	0.965	-1.62 (inactive)	0.316	-0.191
COc1cc2c(cc1O)C(c1cccs1)N(Cc1cccc(OC(F)(F)F)c1)CC2 (stereo not given)	0.0011	0.61	-0.114	-0.0012	0.192	1.39	0.774	-0.79 (inactive)	-0.146	-0.164
CC=CC(O)C1C=CC2C(=O)N(C)C(=O)C2N1N(c1ccccc1)c1ccccc1 (stereo not given)	-0.108	0.273	-0.0567	0.367	1.44	0.837	1.12	0.621 (inactive)	-0.132	-0.201
[N-]=[N+]=NCc1ccccc1[C@H]1OC(c2ccc(OCCCO)cc2)=N[C@@]1(Cc1ccccc1)C(=O)N1CCCCC1	-0.222	0.368	0.022	0.78	1.46	0.947	1.18	-2.51 (inactive)	0.573	-0.201
[N-]=[N+]=Nc1ccccc1C[C@]1(C(=O)N2CCCCC2)COC(c2ccc(OCCCO)cc2)=N1	-0.11	0.0405	0.0605	0.87	0.708	1.64	0.995	-2.42 (inactive)	0.755	-0.353
CC(C)[C@@H](C(=O)O)n1cc(C2(O)CCCCC2)nn1	-0.401	-0.938	-0.183	0.78	0.63	0.394	0.451	0.356 (inactive)	0.27	-0.218
O=C1O[C@@H](c2ccccc2)[C@@H](c2ccccc2)N2[C@@H](c3ccccc3OCCO)[C@]3(C(=O)Nc4ccc(C#CC5(O)CCCCCC5)cc43)[C@@H](C(=O)N3CCN(c4ncccn4)CC3)[C@H]12	-0.002	0.432	0.0182	0.92	-0.116	0.893	1.2	-2.4 (inactive)	-0.0815	-0.137
